Reference: PubChem BioAssay (NCI)
Compounds without any hit were thinned out: in the full panel of roughly 79,000, 15% have a hit. Values without a mark were called inactive. Active and inactive are the calls of the source. Rule as the data show it: active = growth inhibition above about 70%; inactive = the rest.

Assay: NCI Yeast Anticancer Drug Screen. Data for the rad50 strain (AID 155);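 also: 0% = growth of vehicle-only cultures of the same strain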
Conditions: S. cerevisiae rad50 strain growth inhibition; at 50.0 µM; active compounds read high
Method in brief: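 A DNA repair-deficient yeast mutant serves as the test organism; compound-induced growth inhibition is calculated against vehicle-treated cells.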

| Compound | growth inhibition |
| --- | --- |
| OC1C2COc3nc4ccccc4n3C(O2)C1O (configuration not stated) | -7.3% |
| CN(C)CC1Cc2ccsc2C1=O (configuration not stated) | 99% (active) |
| CCCC(O)C[N+](=O)[O-] (configuration not stated) | 48.2% |
| CC1=NC(C)=C(/C(C)=N/NC(=O)c2ccccc2O)C(C)/C1=C(/C)NNC(=O)c1ccccc1O (configuration not stated) | 74.7% (active) |
| O=[N+]([O-])c1cccc(S(=O)(=O)N/N=C/c2cc(I)cc([N+](=O)[O-])c2O)c1 | 25.1% |
| CNC(=O)OC(C)CN1c2ccccc2Sc2ccc(Cl)cc21 (configuration not stated) | 89.1% (active) |
| O=[N+]([O-])c1ccc(NSc2ccccc2)cc1 | 89.2% (active) |
| CCOc1ccc2c(c1)nc1ccccc1[n+]2CC | 20.3% |
| O=C1C=CC(=O)c2c(O)c(N3CCN(CCO)CC3)c(Cl)c(O)c21 | 84.7% (active) |
| O=C1CSC(c2cccc([N+](=O)[O-])c2)N1c1ccc(-c2ccc(-n3c(-c4ccccc4)nc4ccccc4c3=O)cc2)cc1 (configuration not stated) | 25.1% |
| CCC(=O)c1ccc2ccc3ccccc3c2c1 | 62.5% |
| N#CSCc1c(Cl)cccc1Cl | 81.7% (active) |
| O=[N+]([O-])/C(C(Cl)=C(Cl)Cl)=C(/Sc1ccccc1)N1CCOCC1 | 88.2% (active) |
| COc1c2occc2c(OC)c2c(C)c(C(=O)OCCN3CCOCC3)oc12 | 64% |
| COc1cnn(-c2ccccc2)c(=O)c1SCc1ccc(Cl)c(Cl)c1 | 42.5% |
| COc1ccc(/C=C/c2c[n+]([O-])ccc2[N+](=O)[O-])cc1 | 77% (active) |
| CS(=O)(=O)OCCCN(CCCOS(C)(=O)=O)c1ccc(C=Nc2ccc(-c3csc(COc4ccc(Br)cc4Br)n3)cc2)cc1 | 86.3% (active) |
